Experimental data: PubChem BioAssay (NCATS)
“And” between values parts separate entries of the source, which are not always exact repeats. Equal values may be shown once. Results filed as inconclusive are left out. Values without a mark were called inactive. The call rests on the fitted dose curve; in most records, active means well fitted curve in the direction sought with a large enough effect in the signal ratio, with a control signal flat; inconclusive means small, poorly fitted or top-dose-only effect, or a change in a side signal; inactive means no such curve, though single readings can be large or run the other way; the % refers to the signal ratio.

target: Glucocorticoid receptor (Homo sapiens) (UniProt P04150); assay: qHTS assay for small molecule agonists of glucocorticoid receptor signaling (AID 588532); conditions: HeLa MMTV-bla, beta-lactamase ratio, agonist, 18 h; hits give high values; percent of dexamethasone control, DMSO zero
Sequence (P04150 whole entry, looked up): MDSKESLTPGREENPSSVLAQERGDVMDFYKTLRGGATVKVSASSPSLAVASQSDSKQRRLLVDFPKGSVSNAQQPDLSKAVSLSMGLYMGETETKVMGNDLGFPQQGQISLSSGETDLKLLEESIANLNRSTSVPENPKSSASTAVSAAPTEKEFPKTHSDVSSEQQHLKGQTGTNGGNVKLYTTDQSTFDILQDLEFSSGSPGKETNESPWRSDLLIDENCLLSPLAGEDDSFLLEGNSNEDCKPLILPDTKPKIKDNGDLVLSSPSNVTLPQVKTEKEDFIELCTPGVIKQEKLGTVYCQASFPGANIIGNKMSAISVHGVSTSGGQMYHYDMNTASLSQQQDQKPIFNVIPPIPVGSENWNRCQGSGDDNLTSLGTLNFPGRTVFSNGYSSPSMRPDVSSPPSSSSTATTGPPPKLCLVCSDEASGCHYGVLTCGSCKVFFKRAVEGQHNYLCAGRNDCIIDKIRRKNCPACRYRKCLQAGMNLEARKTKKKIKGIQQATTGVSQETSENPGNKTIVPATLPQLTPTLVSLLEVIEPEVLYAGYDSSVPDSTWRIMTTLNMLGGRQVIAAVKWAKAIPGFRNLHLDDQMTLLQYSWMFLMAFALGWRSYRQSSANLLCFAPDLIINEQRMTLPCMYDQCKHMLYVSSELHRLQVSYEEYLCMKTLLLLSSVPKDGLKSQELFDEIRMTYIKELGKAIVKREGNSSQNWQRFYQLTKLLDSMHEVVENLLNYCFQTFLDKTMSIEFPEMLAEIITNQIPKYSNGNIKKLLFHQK
Description: NIH Chemical Genomics Center [NCGC] U.S. Environmental Protection Agency [EPA] National Institutes of Environmental Health Sciences [NIEHS] National Toxicology Program [NTP] NCGC Assay Overview The Glucocorticoid receptor (GR), a nuclear receptor subfamily member and its natural ligands includes […] etc. The GR is a validated drug target for inflammation. GR ligands such as dexamethasone are clinically available as anti-inflammatory drugs. Glucocorticoids implicate role in carbohydrate, protein and lipid metabolisms and programmed cell death. They are also a component of many chemotherapy regimens for the treatment of leukemias, lymphomas, and myelomas because of their role in the induction of apoptosis.
NCGC Assay Protocol Summary Using a beta-lactamase reporter-gene under control of glucocorticoid response element (GRE), a cell-based assay [CellSensor MMTV-bla HeLa cell line assay developed by Invitrogen] was used to measure GR ligands signaling. CellSensor MMTV-bla HeLa cells were used with assay medium containing 1% charcoal/dextran treated FBS, 0.1 mM NEAA, 1 mM sodium pyruvate and 25mM HEPES. The assay was performed in clear bottom black Greiner 1536-well plates. Dexamethasone and Mifepristine were used in the screen as agonist and antagonist positive controls respectively. Library compounds were measured for their ability to stimulate the reporter gene activity. Compounds were screened in a titration series in 1536-well format. The fluorescence intensity (405 nm excitation, 460/530 nm emission) was measured using an EnVision plate reader. Data was normalized relative to Dexamethasone control (0.1 uM, 100%), and DMSO only wells (basal, 0%). Concentration-response titration points for each compound were fitted to the Hill equation yielding concentrations of half-maximal stimulation (EC50) and maximal response (efficacy) values. qHTS protocol for GR beta-lactamase assay in agonist mode [Step] [Parameter] [Value] [Description] 1. Reagent; 6 uL; 1500 cells/well 2. Incubation; 37 C for 3-5 hrs 3. Compounds; 23 nL; 0.59 nM to 92 uM 4. Controls (Dexamethasone); 23 nL, - One column with dose response, start 4.6uM, 1:3 dilutions in duplicates - Final concentrations of 0.1 uM and 2 nM in two columns 5. Incubation; 37 C for 18 hrs 6. Detection reagent; 1 uL of CCF4-dye 7. Incubation; RT for 2 hrs 8. Detection; Fluorescence; Envision plate reader

Structure (SMILES)	activation
CC(=O)Nc1ccc(C)cc1	8.72%
CCCCCCC(=O)O	2.07%
CCOc1cc(OCC)c(C(C)=O)cc1OCC	-0.956%
Cc1cc(C)c(N)cc1C	5.44%
CCCC(Cl)CCCC(Cl)CCC(Cl)CCC(Cl)CCC(Cl)CCCC(Cl)CCC (stereo not given)	3.07%
BrC(Br)C(Br)Br	-1.02%
CC=C(Cl)Cl	-2.89%
Cc1ccc2ccccc2c1[N+](=O)[O-]	-8.32%
CCOC(=O)OCC	-5.65%
CCCCCCCCC/C=C/CC1CC(=O)OC1=O (stereo not given)	0.907%
Cc1cc(C(=O)O)ccc1[N+](=O)[O-]	1.49%
Cc1ccc(C)c(O)c1	4.8%
O=[N+]([O-])c1cc(C(F)(F)F)ccc1Cl	-0.113%
Cc1cccc2sc(N)nc12	-9.53%
CCC(C)(C)C	-3.95%
CN(C)CCCCl	13.4%
Cc1cc(C)cc([N+](=O)[O-])c1	-8.13%
CCOc1ccccc1N	-6.27%
CC(=O)OCCC(C)C	4.89%
CCCCCCO	-1.01%

Structure (SMILES)	activation
O=C(O)c1ccccc1C(=O)O	-4.91%
CC(O)CC(C)O (stereo not given)	0.893%
O=C1OC(=O)c2c(Br)c(Br)c(Br)c(Br)c21	-2.08% and -7.32%
C=C(C)C(=O)OC	-3.9%
CC(C)(O)CCC(C)(C)O	-3.83%
O=C(O)c1cccc([N+](=O)[O-])c1	3.85%
CC(C)(C)c1ccc(OCC2CO2)cc1 (stereo not given)	-4.85%
CCOC(=O)C(C)C(C)=O (stereo not given)	-10.2%
Cc1cccc(C)c1[N+](=O)[O-]	4.67% and -8.43%
CCCCC(C=O)CC (stereo not given)	-0.985%
C=C(C)C1CC=C(C)C(OC(C)=O)C1 (stereo not given)	3.07%
O=C(O)c1ccc(CO)o1	-2.95%
O=C(Cl)c1c(Cl)cccc1Cl	-4.67%
Nc1nc(CC(=O)O)cs1	1.59%
NC(=O)/N=N/C(N)=O	7.65%
CC1=C(/C=C/C(C)=C/C=C/C(C)=C\C=O)C(C)(C)CCC1	1.42%
Cc1ccc(C)cc1	-0.888%
CC/C=C/C#N	-1.94%
O=[N+]([O-])c1c(Cl)cc(Cl)cc1Cl	0.964%
CCC(C)O (stereo not given)	0.0998%
